Among all 310,000 compounds or so, about 14,000 (4.5%) showed an effect of 50% or more. The effect is printed as a negative number. This is one part of a sample in which strong results are shown more often than they occur.
molecular target: human ether-à-go-go-related gene (hERG) potassium channel (human, UniProt Q12809); test: primary screen, population patch clamp on CHO cells stably expressing hERG; higher = less effect of the substance
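Note: peak tail current of the secondary pulse compared with the same well before compound.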

Chain of human ether-à-go-go-related gene (hERG) potassium channel (Q12809 whole entry, looked up): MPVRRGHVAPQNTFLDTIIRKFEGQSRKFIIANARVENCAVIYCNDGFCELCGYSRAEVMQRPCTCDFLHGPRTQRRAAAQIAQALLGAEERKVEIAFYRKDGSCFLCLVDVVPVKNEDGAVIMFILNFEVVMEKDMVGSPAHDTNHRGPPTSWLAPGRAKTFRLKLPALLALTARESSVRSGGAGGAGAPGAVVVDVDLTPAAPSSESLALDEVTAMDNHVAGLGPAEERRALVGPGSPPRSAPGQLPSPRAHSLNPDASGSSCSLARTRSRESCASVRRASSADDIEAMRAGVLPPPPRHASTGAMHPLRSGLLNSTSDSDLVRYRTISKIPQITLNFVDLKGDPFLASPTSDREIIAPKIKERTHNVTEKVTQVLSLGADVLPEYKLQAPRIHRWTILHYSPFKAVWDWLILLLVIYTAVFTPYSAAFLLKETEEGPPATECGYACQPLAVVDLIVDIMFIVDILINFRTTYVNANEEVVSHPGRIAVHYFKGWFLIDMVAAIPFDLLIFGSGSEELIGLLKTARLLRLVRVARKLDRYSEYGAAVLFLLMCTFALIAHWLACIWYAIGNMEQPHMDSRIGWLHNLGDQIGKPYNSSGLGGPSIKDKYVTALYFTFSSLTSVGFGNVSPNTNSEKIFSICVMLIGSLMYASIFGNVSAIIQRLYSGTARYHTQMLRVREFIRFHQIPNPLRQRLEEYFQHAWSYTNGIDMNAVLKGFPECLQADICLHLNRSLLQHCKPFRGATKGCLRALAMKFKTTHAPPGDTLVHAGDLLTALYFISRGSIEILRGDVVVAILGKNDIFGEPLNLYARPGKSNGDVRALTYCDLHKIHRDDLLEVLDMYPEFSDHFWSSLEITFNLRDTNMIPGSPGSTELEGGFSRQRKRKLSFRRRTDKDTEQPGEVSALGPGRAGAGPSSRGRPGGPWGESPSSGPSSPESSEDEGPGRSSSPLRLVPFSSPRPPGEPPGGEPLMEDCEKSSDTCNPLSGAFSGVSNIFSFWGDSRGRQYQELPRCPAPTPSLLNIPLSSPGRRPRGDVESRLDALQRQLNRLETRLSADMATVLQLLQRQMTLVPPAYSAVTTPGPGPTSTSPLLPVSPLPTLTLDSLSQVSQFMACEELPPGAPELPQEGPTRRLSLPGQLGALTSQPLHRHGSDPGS

Point of comparison: `Cc1ccc(NC(=O)NCCN2CCN(c3ccccc3)CC2)cc1Cl`, “hERG current change (%, negative = inhibition) at 10uM” value 16.7%. Against it:
- CCN(CC(=O)NC1CCS(=O)(=O)C1)S(=O)(=O)c1cc(C)ccc1C (stereo not drawn) — lower, 10.2%
- COc1ccc(NC(=O)Cn2c(=O)c(C)nc3ccccc32)cc1Cl — lower, -2.07%
- CN(C)c1ccc(CCc2ccc(N)cc2)cc1 — higher, 19.9%
- Cc1sc(NC(=O)c2ccco2)c(CN2CCN(c3ccccc3)CC2)c1C — lower, 7.18%
- CCOc1ccc2c(c1)nc(NCCCO)n2Cc1ccccc1 — lower, -20.3%
- O=c1[nH]c2ccccc2nc1-c1cccs1 — lower, 1.66%
- COc1cc(C)nc(N2CCCC(C(=O)Nc3cccc(Cl)c3C)C2)n1 (stereo not drawn) — lower, 0.916%
- C/C(=C\C(=O)c1cccnc1)Nc1ccc(O)cc1 — lower, -6.35%
- CCOc1cc(N(CC)CC)ccc1/C=C(/C#N)c1nc2ccccc2[nH]1 — lower, 0.119%
- NC(=O)c1nc(-c2ccco2)nc2c1[nH]c(=O)n2-c1ccc(Cl)c(Cl)c1 — lower, -9.13%
- COC(=O)c1ccccc1NC(=O)NCc1ccccc1 — lower, -3.24%
- Cc1c(C(=O)OC2CCC(C)CC2)[nH]c2c1C(=O)CCC2 (stereo not drawn) — lower, -3.25%
- Cc1ccc(NS(=O)(=O)c2ccc(-c3csc(C)n3)s2)c(C)c1 — lower, 16%
- CCN(CCn1cccn1)C(=O)c1cc(COc2ccc(F)cc2Cl)on1 — lower, -15.4%
- CCN(CCn1cccn1)C(=O)c1cc(COc2c(F)cccc2F)on1 — lower, 0.76%
- CCN(CCn1cccn1)C(=O)c1cc(COc2ccc(F)c(F)c2)on1 — lower, -96%
- O=C1C2C3c4ccccc4C(c4ccccc43)[C@@H]2C(=O)N1c1ccccn1 (stereo partly drawn) — lower, 5.6%
- O=C(N/N=C/c1ccc(OC(F)F)cc1OC(F)F)c1cccc(S(=O)(=O)N2CCOCC2)c1 — lower, -33.1%
- COC(=O)Cn1ncn2c(cc3oc(C)cc32)c1=O — lower, 13.1%
- CCN(CC(=O)Nc1ccc(OC)cc1)C(=O)COc1cccc2c1OC(C)(C)C2 — lower, -14.1%
- Cc1ccccc1C1CCCN(Cc2nc(CC3CC3)no2)C1 (stereo not drawn) — lower, -12.7%
- c1ccc(OCc2noc(CN3CC[C@@H]4CCCC[C@H]4C3)n2)cc1 — lower, 0.704%
- c1ccc(CN2CCCC3(CCCN(Cc4nc(CC5CC5)no4)C3)C2)cc1 (stereo not drawn) — lower, -52.1%
- c1ccc(CN2CCCC3(CCCN(Cc4nc(COc5ccccc5)no4)C3)C2)cc1 (stereo not drawn) — lower, -69.3%
- C=CCC1(CC=C)CCCN1Cc1nc(COc2ccccc2)no1 — lower, -11.5%
- c1ccc(C2CCCN(Cc3nc(CC4CC4)no3)CC2)cc1 (stereo not drawn) — lower, 2.97%
- CN(CC(=O)O/N=C(\N)c1ccccn1)S(=O)(=O)c1ccccc1 — lower, -4.98%
- COc1ccc(N2CCN(CCNC(=O)Nc3cc(Cl)ccc3OC)CC2)cc1 — lower, 3.23%
- O=C(Nc1ccc2ccccc2c1)N1CCCN(CCOc2ccccc2)CC1 — lower, -66%
- CCCN1CCN(C(=O)Nc2ccc(OCC)cc2)CC1 — lower, -1.93%
- Cc1ccccc1NC(=O)NCCCN1CCN(C)CC1 — higher, 28.1%
- Cc1ccccc1NC(=O)NCCCN1CCN(c2ccccc2)CC1 — lower, -50.7%
- COc1ccccc1NC(=O)NCCN1CCN(c2cccc(Cl)c2)CC1 — lower, -9.6%
- Cc1cccc(C)c1NC(=O)NCCCN1CCN(c2ccccc2)CC1 — lower, -41.1%
- O=C(Nc1ccc(F)cc1F)N1CCCN(CCOc2ccccc2)CC1 — lower, -45.2%
- COc1ccccc1NC(=O)NCCCN1CCN(c2cccc(Cl)c2)CC1 — lower, -73.7%
- Cc1noc(C)c1NC(=O)NCCN1CCN(Cc2ccccc2)CC1 — lower, 13.7%
- O=C(NCCN1CCCCC1)Nc1ccccc1 — lower, -23.2%
- O=C(NCCN1CCN(Cc2ccccc2)CC1)Nc1cc(Cl)cc(Cl)c1 — lower, -75.2%
- CC(C)C(C)NC(=O)CSc1ccc(S(=O)(=O)N2CCOCC2)cn1 (stereo not drawn) — lower, -1.56%
- CCOC(=O)C(CSCc1ccccc1)NC(=O)OC(C)(C)C (stereo not drawn) — lower, -14.8%
- CCOCCCNC(=O)C(C)NS(=O)(=O)c1ccc(C)cc1 (stereo not drawn) — lower, 4.29%
- COc1ccccc1NC(=O)CSCc1cc(=O)n2ccsc2n1 — lower, 13.3%
- COc1cccc(C(=O)O/N=C(\N)c2ccccn2)c1 — lower, -2.49%
- Cc1cc(C)cc(C(=O)Nc2cccc(NC(=O)c3ccco3)c2)c1 — lower, -14.2%
- Cc1ccc(S(=O)(=O)NCCC(=O)N2CCCCCC2)cc1 — lower, 1.86%
- CC(C)c1nc(SCC(=O)N2CCCC2)c2c(=O)n(C)c(=O)n(C)c2n1 — lower, -21.8%
- O=C(NC(=S)N1CCCC1)c1cccc([N+](=O)[O-])c1 — higher, 19.9%
- CCCCNC(=O)CCCCCNS(=O)(=O)c1ccc(OC)cc1 — lower, 13.8%
- CCn1c(SCC(=O)Nc2ccc(N3CCOCC3)cc2)nnc1-c1ccc(OC)cc1 — lower, -14.8%
- CCCc1c2c(cc3c(=O)cc(C(=O)OCC)oc13)CCCC2 — lower, -0.971%
- COc1cc(OC)cc(C(=O)Nn2cc(C(=O)N3CCN(C)CC3)c3ccccc3c2=O)c1 — lower, 2.72%
- O=C(NCCN1CCN(c2ccccc2)CC1)Nc1cccc(Br)c1 — lower, -58.1%
- O=C(NCCCN1CCN(c2ccccc2)CC1)Nc1ccccc1C(F)(F)F — lower, -49.3%
- O=C(Nc1ccccc1)N1CCN(Cc2ccccc2)CC1.O=C(O)C(=O)O — lower, 11.9%
- O=C(NCCN1CCN(c2ccccc2)CC1)Nc1ccccc1Br — lower, -52.1%
- O=C(Nc1ccccc1)N1CCN(Cc2ccc(Cl)cc2)CC1 — lower, -33.8%
- O=C(NCCN1CCN(c2ccccc2)CC1)Nc1ccccc1Cl — lower, -43.3%
- O=C(NCCN1CCOCC1)Nc1ccccc1 — lower, -6.63%
- O=C(NCCN1CCN(c2ccccc2)CC1)Nc1cccc(Cl)c1 — lower, -55.7%
- O=C(NCCN1CCN(c2cccc(Cl)c2)CC1)Nc1ccccc1 — lower, -35.1%
- O=C(NCCN1CCN(c2ccccc2)CC1)Nc1ccc(Cl)cc1 — lower, -45.5%
- O=C(Nc1cc(Cl)cc(Cl)c1)N1CCCN(Cc2ccccc2)CC1 — lower, -76.3%
- COC(=O)c1sccc1NC(=O)Nc1ccccc1C — lower, 9.22%
- COCCNS(=O)(=O)c1cccc2cccnc12 — lower, 11.6%
- Cc1ccc(N=C2C(=O)Nc3ccccc32)cc1C — lower, 7.9%
- Cn1c(N)c(C(=O)COC(=O)c2nc(Cl)ccc2Cl)c(=O)n(C)c1=O — lower, -11.2%
- COc1ccc(C(=O)NCCCSc2ccccc2)cc1F — lower, 8.32%
- Brc1ccc(C2Nc3cccc4cccc(c34)N2)s1 — lower, 7.9%
- O=C(Nc1ccnn1C1CCN(Cc2ccccc2OC(F)F)CC1)c1cccc(F)c1 — lower, -52.4%
- CCc1ccc(CN2CCC(n3nccc3NC(=O)c3cccc(F)c3)CC2)cc1 — lower, -75.3%
- O=C(Nc1ccnn1C1CCN(Cc2ccc3nonc3c2)CC1)c1cccc(F)c1 — lower, -37.4%
- O=C(Nc1ccnn1C1CCN(C2CCC2)CC1)c1cccc(F)c1 — lower, -12.5%
- O=C(Nc1ccnn1C1CCN(Cc2ccccc2OCCO)CC1)c1cccc(F)c1 — lower, -34.8%
- CCn1cc(CN2CCC(n3nccc3NC(=O)c3cccc(F)c3)CC2)cn1 — lower, -6.71%
- O=C(Nc1ccnn1C1CCN(Cc2cccc(OCCO)c2)CC1)c1cccc(F)c1 — lower, -12.3%
- CCn1cc(CN2CCC(n3nccc3NC(=O)c3cccc(F)c3)CC2)c(C)n1 — lower, -2.72%
- COc1ccc(CN2CCC(n3nccc3NC(=O)c3cccc(F)c3)CC2)cc1O — lower, -80.4%
- O=C(Nc1ccnn1C1CCN(Cc2ccccc2OC(F)F)CC1)c1cccnc1 — lower, -12.3%
- O=C(Nc1ccnn1C1CCN(Cc2ccc(C#CCCO)cc2)CC1)c1cccc(F)c1 — lower, -77.3%
- CCOC(=O)C1CCCCC12C(C#N)=C(N)Oc1n[nH]c(C)c12 (stereo not drawn) — lower, 10.1%
- CN1C(=O)C(CC(=O)Nc2ccc(F)cc2)N(CCCc2ccccc2)C1=S (stereo not drawn) — lower, 0.0595%
- CCOC(=O)c1c(C)[nH]c(C2=NNC(=NC3CC3)SC2)c1C — lower, -30.1%
- COc1ccccc1NC(=O)CNc1ccc(F)c(Cl)c1 — lower, -11.7%
- CCn1cc([N+](=O)[O-])c(C(=O)Nc2ccc3c(c2)OCCO3)n1 — lower, -9.69%
- COCCCNC(=O)c1ccccc1Sc1ccc(NC(C)=O)nc1 — higher, 25.8%
- C=CCn1c(SCC(=O)c2ccc(OC)cc2)nnc1-c1cc2cccc(OC)c2o1 — higher, 25.8%
- CCC(C)NC(=O)CCc1nnc2ccc(N3CCC(C)CC3)nn12 (stereo not drawn) — lower, 3.66%
- COc1ccc(N2CC(C(=O)Nc3ccc4c(c3)OCCO4)CC2=O)cc1 (stereo not drawn) — lower, 4.94%

Source: publication PMC4336329 (PLoS ONE, 2015)
